Assay results as given in PubChem BioAssay (Tox21).
Results filed as inconclusive are left out. The source made the active and inactive calls. Unless noted, the call rests on the fitted dose curve; in most records, active means well fitted curve in the direction sought with a large enough effect in the repeat runs; inconclusive means weak or mixed curves; inactive means no such curve, though single readings can be large; an effect the other way counts as inactive or inconclusive. Where a SMILES comes first, the peptide text is derived from it. [ ]: non-standard residue; d: D form. pGlu = O=C1CC[C@@H](C(=O)O)N1

Columns and labels:
[1] = molecular target: Luciferin 4-monooxygenase (Photinus pyralis) (UniProt P08659); assay: qHTS assay to identify small molecule inhibitors of firefly luciferase (AID 1224835); further: series mostly up to about 120 µM; nearly all actives have a fitted effect of over 25% in size
In short: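 Quantitative HTS format; KM concentrations of both substrates. Purified P. pyralis FLuc activity quantified from luminescence images.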

[2] = qHTS assay to identify small molecule agonists of the constitutive androstane receptor (CAR) signaling pathway - cell viability counter screen (AID 1224836); further: series mostly up to about 92 µM; nearly all actives have a fitted effect of over 45% in size
In short: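 HepG2 cells stably carrying hCAR and a CYP2B6-2.2kb reporter were plated 4 h, then given compounds at 15 concentrations plus PK11195 (final 0.75 uM). After 23 h at 37 C, viability was read by CellTiter-Fluor fluorescence.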

[3] = qHTS assay to identify small molecule antagonists of the constitutive androstane receptor (CAR) signaling pathway - cell viability counter screen (AID 1224837); further: series mostly up to about 92 µM; nearly all actives have a fitted effect of over 45% in size
In short: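 HepG2 cells stably expressing hCAR and a CYP2B6-2.2kb reporter were plated and pre-incubated 4 hr at 37 C/5% CO2, then given compounds at 15 concentrations plus 50 nM CITCO (final). After 23 hr, viability was read by CellTiter-Fluor fluorescence.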

[4] = molecular target: Nuclear receptor subfamily 1 group I member 3 (Homo sapiens) (UniProt Q14994); assay: qHTS assay to identify small molecule agonists of the constitutive androstane receptor (CAR) signaling pathway (AID 1224839);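 further: HepG2 cells stably carrying human CAR and a CYP2B6 luciferase reporter; series mostly up to about 92 µM; nearly all actives have a fitted effect of over 15% in size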
In short: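 HepG2 cells stably expressing hCAR and a CYP2B6-2.2kb luciferase reporter were treated with compounds at 15 concentrations plus 0.75 uM PK11195 (final) for 24 h at 37 C; luminescence was read after ONE-Glo addition.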

[5] = molecular target: Thyrotropin receptor (Homo sapiens) (UniProt P16473); assay: qHTS assay to identify small molecule agonists of the thyroid stimulating hormone receptor (TSHR) signaling pathway (AID 1224843; calls by dose curve; further: nearly all actives have a fitted effect of over 45% in size)
In short: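 TSHR-expressing HEK293 cells (800 per well) were exposed to compounds for 30 min at room temperature. cAMP was then detected by HTRF competition with cAMP-d2 and anti-cAMP cryptate, read after 1 h at room temperature. Fifteen concentrations, triplicate.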

[6] = qHTS assay to identify small molecule antagonists of the estrogen related receptor signaling pathway with the pleiotropic PPARgamma coactivator (PGC) from Tox21 10K library - cell viability counter screen (AID 1224840; active means well fitted cell-killing curve with a large enough effect in the repeat runs, not every such curve was filed as active; further: nearly all actives have a fitted effect of over 40% in size)
In short: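 PGC/ERR cells were seeded at 2,000 cells/well and left 6 hours at 37 C/5% CO2 before pin-tool addition of compounds in DMSO. After 17.5 hours at 37 C, CellTiter-Fluor was added and fluorescence read 30 minutes later.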

[7] = qHTS assay to identify small molecule agonists of the estrogen related receptor signaling pathway with the pleiotropic PPARgamma coactivator (PGC) from Tox21 10K library (AID 1224842); further: nearly all actives have a fitted effect of over 15% in size
In short: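 PGC/ERR reporter cells (NTP line) were seeded 2,000 per well, rested 6 h at 37 C/5% CO2, then pin-dosed with compounds in DMSO for 18 h at 37 C; luciferase read by One-Glo luminescence after 30 min at room temperature.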

[8] = qHTS assay to identify small molecule agonists of the hypoxia (HIF-1) signaling pathway - cell viability counter screen (AID 1224844; calls by dose curve; further: nearly all actives have a fitted effect of over 50% in size)
In short: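 HRE-bla ME-180 cells in medium with 0.5% dialyzed FBS were preincubated 5 hrs at 37C, exposed to compounds for 17 hrs, then viability was read as CellTiter-Glo luminescence after 30 min at room temperature, in the reporter wells.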

[9] = molecular target: Nuclear receptor subfamily 1 group I member 3 (Homo sapiens) (UniProt Q14994); assay: qHTS assay to identify small molecule antagonists of the constitutive androstane receptor (CAR) signaling pathway (AID 1224838); further: nearly all actives have a fitted effect of over 40% in size
In short: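 HepG2 cells stably co-transfected with hCAR and a CYP2B6-2.2kb luciferase reporter were seeded 4 h before compound addition at 15 concentrations. Cells were stimulated with 50 nM CITCO (final) for 24 h at 37 C; luciferase luminescence was then read.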

[10] = qHTS assay to identify small molecule antagonists of the estrogen related receptor signaling pathway with the pleiotropic PPARgamma coactivator (PGC) from Tox21 10K library (AID 1224841; call rule not given here; further: series mostly up to about 92 µM; actives are mostly falling curves and most rising ones were filed inactive; nearly all actives have a fitted effect of over 50% in size)
In short: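 PGC/ERR reporter cells were seeded at 2,000 cells/well and held 6 hours at 37 C/5% CO2 before pin-tool addition of compounds in DMSO. After 18 hours at 37 C, One-Glo was added and luminescence read after 30 minutes at room temperature.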

Measured: Potency

Thyrotropin receptor (Homo sapiens), sequence (P16473 whole entry, looked up): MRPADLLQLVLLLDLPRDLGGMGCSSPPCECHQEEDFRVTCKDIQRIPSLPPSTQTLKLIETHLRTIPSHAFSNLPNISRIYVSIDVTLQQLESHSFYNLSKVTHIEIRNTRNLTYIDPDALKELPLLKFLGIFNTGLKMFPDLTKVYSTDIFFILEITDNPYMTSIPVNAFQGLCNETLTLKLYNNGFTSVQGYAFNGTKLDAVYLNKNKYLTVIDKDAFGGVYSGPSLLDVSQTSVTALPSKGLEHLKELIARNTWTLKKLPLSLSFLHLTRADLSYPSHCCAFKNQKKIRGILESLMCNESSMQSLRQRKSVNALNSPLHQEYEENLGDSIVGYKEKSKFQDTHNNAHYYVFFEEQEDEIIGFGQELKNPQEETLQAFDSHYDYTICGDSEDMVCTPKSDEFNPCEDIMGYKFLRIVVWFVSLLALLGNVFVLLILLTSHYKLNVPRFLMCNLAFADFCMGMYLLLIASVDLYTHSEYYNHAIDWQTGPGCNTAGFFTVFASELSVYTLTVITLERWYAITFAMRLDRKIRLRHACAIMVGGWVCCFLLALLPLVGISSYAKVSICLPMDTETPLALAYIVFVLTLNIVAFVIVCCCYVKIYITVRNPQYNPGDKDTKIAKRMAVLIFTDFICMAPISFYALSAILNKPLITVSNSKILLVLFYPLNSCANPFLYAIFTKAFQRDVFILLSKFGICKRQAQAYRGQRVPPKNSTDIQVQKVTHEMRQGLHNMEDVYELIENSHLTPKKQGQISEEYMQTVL
Luciferin 4-monooxygenase (Photinus pyralis), sequence (P08659 whole entry, looked up): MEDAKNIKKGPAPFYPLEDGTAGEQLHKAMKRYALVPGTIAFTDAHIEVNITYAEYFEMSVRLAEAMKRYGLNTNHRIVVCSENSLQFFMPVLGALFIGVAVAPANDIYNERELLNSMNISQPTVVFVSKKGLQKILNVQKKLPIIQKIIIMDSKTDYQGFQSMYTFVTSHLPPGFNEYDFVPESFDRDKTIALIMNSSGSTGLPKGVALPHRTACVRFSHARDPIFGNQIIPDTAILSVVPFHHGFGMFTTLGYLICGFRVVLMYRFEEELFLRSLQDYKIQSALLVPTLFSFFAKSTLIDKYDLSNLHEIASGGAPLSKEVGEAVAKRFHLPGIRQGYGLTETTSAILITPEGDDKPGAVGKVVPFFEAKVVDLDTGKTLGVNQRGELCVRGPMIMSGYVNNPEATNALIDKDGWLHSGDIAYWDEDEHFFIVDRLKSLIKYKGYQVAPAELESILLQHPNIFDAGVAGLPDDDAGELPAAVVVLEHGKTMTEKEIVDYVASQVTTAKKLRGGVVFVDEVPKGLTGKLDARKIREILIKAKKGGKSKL
Nuclear receptor subfamily 1 group I member 3 (Homo sapiens), sequence (Q14994 whole entry, looked up): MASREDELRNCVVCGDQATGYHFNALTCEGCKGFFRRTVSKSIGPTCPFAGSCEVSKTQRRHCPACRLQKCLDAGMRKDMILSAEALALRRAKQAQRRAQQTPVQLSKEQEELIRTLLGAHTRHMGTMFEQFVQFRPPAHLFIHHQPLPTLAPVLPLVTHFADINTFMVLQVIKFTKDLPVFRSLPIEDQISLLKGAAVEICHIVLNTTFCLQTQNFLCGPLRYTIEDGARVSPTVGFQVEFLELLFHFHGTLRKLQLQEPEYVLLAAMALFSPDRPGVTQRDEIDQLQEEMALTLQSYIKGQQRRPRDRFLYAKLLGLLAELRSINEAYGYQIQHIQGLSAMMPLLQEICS

CCN[C@H]1C[C@H](C)S(=O)(=O)c2sc(S(N)(=O)=O)cc21
inactive: [1] | [2] | [3] | [4] | [5]

COc1cc(C)nc(-n2nc(C)cc2OC)n1
not listed: [9] | [10]
inactive: all other assays above

CNCCO
inactive: [1] | [2] | [3] | [6] | [5] | [8]

CCOC(=O)COC(=O)c1ccccc1C(=O)OCC
not listed: [3] | [10]
inactive: all other assays above

CCCCCCC1CCC(=O)O1 (configuration not stated)
not listed: [3] | [8]
inactive: all other assays above

CC(=O)O[C@@]12CO[C@@H]1C[C@H](O)[C@@]1(C)C(=O)[C@H](O)C3=C(C)[C@@H](OC(=O)[C@H](O)[C@@H](NC(=O)OC(C)(C)C)c4ccccc4)C[C@@](O)([C@@H](OC(=O)c4ccccc4)[C@H]21)C3(C)C
inactive: [1] | [2] | [6]

CCNC(=O)[C@@H]1CCCN1C(=O)[C@H](CCCN=C(N)N)NC(=O)[C@H](CC(C)C)NC(=O)CNC(=O)[C@H](Cc1ccc(O)cc1)NC(=O)[C@H](CO)NC(=O)[C@H](Cc1c[nH]c2ccccc12)NC(=O)[C@H](Cc1cnc[nH]1)NC(=O)[C@@H]1CCC(=O)N1 ([pGlu]HWSYGLRP-NHEt)
not listed: [3] | [10]
inactive: all other assays above

Cc1ccccc1N=C(N)N=C(N)N
inactive: [1] | [2] | [3] | [6] | [5] | [8]

C=CC(=O)OCCCl
inactive: [1] | [2] | [3] | [6] | [8]
